# Records with an inconclusive call do not appear. Active and inactive are the calls of the source. Rule for the calls, unless noted: active = hit-call score of the fitted dose curve at least 0.9, where 1 is the maximum; inconclusive = response in the unintended direction; inactive = score below 0.9.
# Tests used:
# [1] = target: Estrogen receptor beta (Homo sapiens) (UniProt Q92731); experiment: OT_ER_ERbERb_1440: Odyssey Thera (OT) 24-hour HEK293T Protein-Complementation Assay for Estrogen Receptor-beta/-beta Homodimer (AID 2283380);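 note: fluorescence gain from ER beta LBD homodimer complementation read by laser scanning cytometry; scored as signal increase over DMSO baseline for both agonists and antagonists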
# Chain of Estrogen receptor beta (Homo sapiens) (Q92731 whole entry, looked up, the tested form may be a part): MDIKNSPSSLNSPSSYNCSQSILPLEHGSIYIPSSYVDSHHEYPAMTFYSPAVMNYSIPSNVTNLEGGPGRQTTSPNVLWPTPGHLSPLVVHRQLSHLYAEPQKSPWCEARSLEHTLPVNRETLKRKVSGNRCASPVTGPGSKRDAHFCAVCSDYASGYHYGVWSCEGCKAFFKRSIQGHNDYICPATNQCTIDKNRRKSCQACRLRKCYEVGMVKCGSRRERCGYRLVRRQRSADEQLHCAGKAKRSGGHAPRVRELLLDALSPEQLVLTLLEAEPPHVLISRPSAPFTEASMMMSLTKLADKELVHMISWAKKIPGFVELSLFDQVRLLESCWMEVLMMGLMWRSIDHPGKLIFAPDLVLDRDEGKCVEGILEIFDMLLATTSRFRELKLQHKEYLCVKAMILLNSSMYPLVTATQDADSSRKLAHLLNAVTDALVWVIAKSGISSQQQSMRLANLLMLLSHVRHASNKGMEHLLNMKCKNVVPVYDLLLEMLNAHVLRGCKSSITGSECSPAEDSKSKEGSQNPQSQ
# Procedure, shortened: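 Fluorescence increase, nuclear for agonists or whole-cell for antagonists, relative to DMSO vehicle, quantified by laser scanning cytometer after fixation and Draq5 staining. Readout from 24 h treatment of HEK293T cells carrying complementation-paired ER beta LBD (aa 310-547).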
# [2] = target: Estrogen receptor (Homo sapiens) (UniProt P03372); experiment: OT_ERa_GFPERaERE_0480: Odyssey Thera (OT) 8-hour HeLa Transcription Induction Assay for Estrogen Receptor (AID 2283381; active = hit-call score of the fitted dose curve at least 0.9, where 1 is the maximum; inactive = score below 0.9)
# Chain of Estrogen receptor (Homo sapiens) (P03372 whole entry, looked up): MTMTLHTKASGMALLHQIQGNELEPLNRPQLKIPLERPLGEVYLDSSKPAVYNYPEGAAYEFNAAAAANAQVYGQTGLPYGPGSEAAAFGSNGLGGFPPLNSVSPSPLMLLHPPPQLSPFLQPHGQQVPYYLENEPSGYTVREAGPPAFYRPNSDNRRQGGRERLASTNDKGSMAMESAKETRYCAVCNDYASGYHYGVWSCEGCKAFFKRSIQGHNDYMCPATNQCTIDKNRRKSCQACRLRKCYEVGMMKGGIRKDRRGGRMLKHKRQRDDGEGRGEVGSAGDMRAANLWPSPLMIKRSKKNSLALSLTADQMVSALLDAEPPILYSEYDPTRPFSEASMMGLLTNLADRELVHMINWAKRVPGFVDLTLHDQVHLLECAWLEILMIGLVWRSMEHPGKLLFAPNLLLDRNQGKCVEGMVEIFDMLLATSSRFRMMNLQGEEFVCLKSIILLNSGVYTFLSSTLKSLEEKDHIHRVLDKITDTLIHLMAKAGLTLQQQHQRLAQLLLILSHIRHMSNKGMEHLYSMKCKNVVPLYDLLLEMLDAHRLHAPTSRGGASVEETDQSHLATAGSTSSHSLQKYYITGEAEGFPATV
# Procedure, shortened: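 GFP-ERE reporter, HeLa, 8 h exposure. Readout: fluorescence microscopy, high-content image analysis. Fit direction positive vs DMSO negative control.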
# [3] = target: Estrogen receptor (Homo sapiens) (UniProt P03372); experiment: OT_ERa_GFPERaERE_0120: Odyssey Thera (OT) 2-hour HeLa Transcription Induction Assay for Estrogen Receptor (AID 2283382)
# Procedure, shortened: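 Fluorescence microscopy read-out: inducible fluorescent protein reporter in HeLa cells, imaged 2 h post-dose. Signal increase over DMSO negative control fitted as single primary endpoint via high content image analysis.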
# [4] = target: Retinoic acid receptor RXR-alpha (Homo sapiens) (UniProt P19793); experiment: OT_NURR1_NURR1RXRa_1440: Odyssey Thera (OT) 24-hour HEK293T Protein Complementation Assay for Nurr1/retinoid X receptor (RXR) (AID 2283386)
# Chain of Retinoic acid receptor RXR-alpha (Homo sapiens) (P19793 whole entry, looked up, the tested form may be a part): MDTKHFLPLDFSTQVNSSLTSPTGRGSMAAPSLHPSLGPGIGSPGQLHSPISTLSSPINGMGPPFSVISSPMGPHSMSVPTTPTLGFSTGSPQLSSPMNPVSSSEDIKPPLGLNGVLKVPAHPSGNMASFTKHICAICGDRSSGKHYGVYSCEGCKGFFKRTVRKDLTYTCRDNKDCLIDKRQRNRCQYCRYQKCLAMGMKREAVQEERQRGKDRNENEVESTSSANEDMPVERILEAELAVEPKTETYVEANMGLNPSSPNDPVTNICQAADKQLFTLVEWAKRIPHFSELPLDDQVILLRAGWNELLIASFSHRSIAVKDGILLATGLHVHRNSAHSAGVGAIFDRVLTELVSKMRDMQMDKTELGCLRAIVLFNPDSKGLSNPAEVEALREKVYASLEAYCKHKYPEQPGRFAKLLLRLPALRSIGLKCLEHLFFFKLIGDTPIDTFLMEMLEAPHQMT
# Procedure, shortened: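 Fluorescence PCA read-out; HEK293T; 24 h post-dose; bait/prey fused to reporter fragments; gain-of-signal fit vs DMSO negative control.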
# [5] = target: Peroxisome proliferator-activated receptor gamma (Homo sapiens) (UniProt P37231); experiment: OT_PPARg_PPARgSRC1_0480: Odyssey Thera (OT) 8-hour Protein-Complementation Assay for Peroxisome Proliferator-activated Receptor Gamma / SRC-1 Co-activator (AID 2283387)
# Chain of Peroxisome proliferator-activated receptor gamma (Homo sapiens) (P37231 whole entry, looked up, the tested form may be a part): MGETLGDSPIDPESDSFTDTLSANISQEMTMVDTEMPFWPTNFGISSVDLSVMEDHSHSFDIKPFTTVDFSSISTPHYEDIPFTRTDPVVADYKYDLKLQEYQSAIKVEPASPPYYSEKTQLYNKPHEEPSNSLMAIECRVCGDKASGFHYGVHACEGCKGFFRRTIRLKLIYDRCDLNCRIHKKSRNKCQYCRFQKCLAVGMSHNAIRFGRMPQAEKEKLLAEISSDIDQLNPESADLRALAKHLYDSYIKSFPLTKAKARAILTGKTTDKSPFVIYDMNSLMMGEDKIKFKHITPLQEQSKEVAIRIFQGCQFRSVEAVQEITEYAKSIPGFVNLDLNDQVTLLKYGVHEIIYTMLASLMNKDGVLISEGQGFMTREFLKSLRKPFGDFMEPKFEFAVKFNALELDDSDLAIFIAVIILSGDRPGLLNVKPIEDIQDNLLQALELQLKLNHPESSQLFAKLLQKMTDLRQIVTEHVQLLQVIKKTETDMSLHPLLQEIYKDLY
# Procedure, shortened: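 Read-out: 488 nm N/C fluorescence ratio from complemented Venus YFP fragments, ≥350 cells per image, gain-of-signal fitted against DMSO baseline. Fusions of PPARg/SRC-1 with IFP1/IFP2 expressed transiently in HEK293T; compounds applied 8 h.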
# [6] = target: Peroxisome proliferator-activated receptor gamma (Homo sapiens) (UniProt P37231); experiment: OT_PPARg_PPARgSRC1_1440: Odyssey Thera (OT) 24-hour Protein-Complementation Assay for Peroxisome Proliferator-activated Receptor Gamma/ SRC-1 Co-activator (AID 2283388)
# Procedure, shortened: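 HEK293T cells transiently transfected with PPARg and SRC-1 fused via (Gly4Ser)2 linker to split Venus YFP fragments (IFP1/IFP2) were dosed 24 h; fixed, Draq5-stained, imaged at 488/635 nm; nuclear/cytoplasmic fluorescence ratio scored versus DMSO baseline, gain-of-signal.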
# [7] = target: Bile acid receptor (Homo sapiens) (UniProt Q96RI1); experiment: OT_FXR_FXRSRC1_0480: Odyssey Thera (OT) 8-hour HEK293T Protein-Complementation Assay for Farnesoid X receptor/SRC-1 Co-activator (AID 2283383)
# Chain of Bile acid receptor (Homo sapiens) (Q96RI1 whole entry, looked up, the tested form may be a part): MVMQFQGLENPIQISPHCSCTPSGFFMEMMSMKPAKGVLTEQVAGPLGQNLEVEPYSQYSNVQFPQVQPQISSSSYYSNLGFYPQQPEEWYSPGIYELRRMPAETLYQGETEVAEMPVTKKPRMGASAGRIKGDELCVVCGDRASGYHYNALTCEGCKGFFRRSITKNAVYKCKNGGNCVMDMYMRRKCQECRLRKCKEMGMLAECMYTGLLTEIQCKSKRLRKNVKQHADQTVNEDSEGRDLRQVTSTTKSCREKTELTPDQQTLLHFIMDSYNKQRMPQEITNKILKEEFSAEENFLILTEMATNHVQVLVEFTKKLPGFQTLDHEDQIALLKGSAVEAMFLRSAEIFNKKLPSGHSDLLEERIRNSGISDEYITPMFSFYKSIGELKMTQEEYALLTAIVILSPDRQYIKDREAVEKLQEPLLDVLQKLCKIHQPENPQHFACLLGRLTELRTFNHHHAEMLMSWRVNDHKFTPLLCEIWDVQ
# Procedure, shortened: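 Fluorescence intensity read-out, 8 h post-dose, HEK293T protein-fragment complementation; FXR bait and SRC-1 prey each linked to reporter fragments. Activity scored as signal increase over DMSO negative control.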
# [8] = CEETOX_H295R_11DCORT: CeeTox H295R High-throughput Steroidogenesis Assay for 11-Deoxycortisol (11DCORT) (AID 2283432; active = hit-call score of the fitted dose curve at least 0.9, where 1 is the maximum; inactive = score below 0.9); details: actives raise or lower the signal
# Procedure, shortened: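 H295R cells; 10 uM forskolin prestim 48 h; compound in 0.1% DMSO 48 h; media extracted with MTBE; 11-deoxycortisol by LC-MS/MS, 7-point standard curve; gain/loss vs DMSO baseline; viability by MTT in same wells.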
# [9] = CEETOX_H295R_OHPREG: CeeTox H295R High-throughput Steroidogenesis Assay for OH-Pregnenolone (OHPREG) (AID 2283434; active = hit-call score of the fitted dose curve at least 0.9, where 1 is the maximum; inactive = score below 0.9); details: actives raise or lower the signal
# Procedure, shortened: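 Secreted 17alpha-hydroxypregnenolone measured by HPLC-MS/MS after liquid-liquid extraction. Human adrenal H295R cells received 48 h forskolin (10 uM) stimulation before 48 h chemical exposure at 0.1% final DMSO; MTT viability in same wells; bidirectional fit against DMSO.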
# [10] = CEETOX_H295R_OHPROG: CeeTox H295R High-throughput Steroidogenesis Assay for OH-Progesterone (OHPROG) (AID 2283435; active = hit-call score of the fitted dose curve at least 0.9, where 1 is the maximum; inactive = score below 0.9;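 for AC50: 17alpha-hydroxyprogesterone secreted into medium measured by HPLC-MS/MS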); details: actives raise or lower the signal
# Procedure, shortened: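 HPLC-MS/MS quantification of 17alpha-hydroxyprogesterone secreted by H295R cells after 48 h chemical exposure, following 48 h 10 uM forskolin prestimulation. Gain or loss of signal fitted relative to DMSO. Viability checked by MTT in the same wells.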
# [11] = CEETOX_H295R_CORTIC: CeeTox H295R High-throughput Steroidogenesis Assay for Corticosterone (CORTIC) (AID 2283437; active = hit-call score of the fitted dose curve at least 0.9, where 1 is the maximum; inactive = score below 0.9); details: actives raise or lower the signal
# Procedure, shortened: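 Medium corticosterone was quantified by tandem mass spectrometry following 48 hours of chemical exposure (0.1% DMSO) in human H295R cells previously stimulated 48 hours with 10 uM forskolin. Viability checked by MTT; chemicals diluted and retested when viability fell below 70%.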
# [12] = CEETOX_H295R_CORTISOL: CeeTox H295R High-throughput Steroidogenesis Assay for Cortisol (AID 2283438; active = hit-call score of the fitted dose curve at least 0.9, where 1 is the maximum; inactive = score below 0.9;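 note: cortisol secreted into medium quantified by LC-MS/MS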); details: actives raise or lower the signal
# Procedure, shortened: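 Read-out: cortisol in culture medium by reverse-phase C18 HPLC with ESI-positive tandem MS, after MTBE liquid-liquid extraction. Cells: human adrenal H295R, forskolin-primed (10 uM, 48 h) before 48 h chemical exposure in 0.1% DMSO.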
# [13] = CEETOX_H295R_DOC: CeeTox H295R High-throughput Steroidogenesis Assay for DOC (AID 2283439; active = hit-call score of the fitted dose curve at least 0.9, where 1 is the maximum; inactive = score below 0.9); details: actives raise or lower the signal
# Procedure, shortened: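 Human adrenocortical H295R cells, passages up to 10, received 10 uM forskolin for 48 h before chemical addition. After another 48 h exposure in 0.1% DMSO, secreted DOC was measured by LC-MS/MS, with gain or loss fitted against DMSO controls.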
# [14] = target: Bile acid receptor (Homo sapiens) (UniProt Q96RI1); experiment: OT_FXR_FXRSRC1_1440: Odyssey Thera (OT) 24-hour HEK293T Protein-Complementation Assay for Farnesoid X receptor/SRC-1 Co-activator (AID 2283384)
# Procedure, shortened: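 Fluorescence readout, 24 h post-dose, HEK293T; FXR and SRC-1 fused to complementary reporter fragments, association reconstitutes signal. Positive-direction fit vs DMSO baseline.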
# [15] = target: Agonist Androgen Response Element (ARE), AR (gene 367) (UniProt P10275); experiment: OT_AR_ARELUC_AG_1440: Odyssey Thera (OT) 24-hour CHO-K1 Luciferase Assay for Agonist Androgen Response Element (ARE) (AID 2283379)
# Chain of Agonist Androgen Response Element (ARE), AR (gene 367) (P10275 whole entry, looked up): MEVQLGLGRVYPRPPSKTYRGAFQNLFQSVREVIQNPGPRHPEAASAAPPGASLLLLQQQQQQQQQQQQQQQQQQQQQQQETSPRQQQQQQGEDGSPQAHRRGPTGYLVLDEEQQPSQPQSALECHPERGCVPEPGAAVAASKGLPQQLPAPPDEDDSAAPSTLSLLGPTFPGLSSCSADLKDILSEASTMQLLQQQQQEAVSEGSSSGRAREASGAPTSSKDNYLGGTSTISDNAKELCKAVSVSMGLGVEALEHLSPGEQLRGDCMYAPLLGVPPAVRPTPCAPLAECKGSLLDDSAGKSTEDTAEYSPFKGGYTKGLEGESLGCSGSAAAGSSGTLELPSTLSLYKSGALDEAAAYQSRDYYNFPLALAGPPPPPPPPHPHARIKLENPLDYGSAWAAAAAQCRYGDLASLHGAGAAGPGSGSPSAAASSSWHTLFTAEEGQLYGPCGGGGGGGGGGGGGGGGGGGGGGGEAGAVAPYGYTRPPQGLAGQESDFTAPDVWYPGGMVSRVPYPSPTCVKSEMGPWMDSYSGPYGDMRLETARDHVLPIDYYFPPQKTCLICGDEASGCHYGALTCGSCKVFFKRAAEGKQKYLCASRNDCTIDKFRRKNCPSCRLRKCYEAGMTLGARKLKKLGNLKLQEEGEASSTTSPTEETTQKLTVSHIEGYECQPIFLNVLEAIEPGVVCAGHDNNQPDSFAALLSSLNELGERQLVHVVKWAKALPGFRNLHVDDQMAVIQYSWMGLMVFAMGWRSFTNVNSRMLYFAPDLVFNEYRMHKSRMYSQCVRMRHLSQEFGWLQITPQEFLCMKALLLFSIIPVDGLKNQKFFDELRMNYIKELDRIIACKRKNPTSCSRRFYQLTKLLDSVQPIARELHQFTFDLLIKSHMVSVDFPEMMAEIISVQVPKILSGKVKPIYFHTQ
# Procedure, shortened: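 Readout: luciferase bioluminescence from CHO-K1 ARE-luc cells, measured 24 h post-dosing; agonism = increased mean luminescence vs DMSO controls, fitted in positive direction.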
# [16] = CEETOX_H295R_ANDR: CeeTox H295R High-throughput Steroidogenesis Assay for Androstenedione (ANDR) (AID 2283436; active = hit-call score of the fitted dose curve at least 0.9, where 1 is the maximum; inactive = score below 0.9); details: actives raise or lower the signal
# Procedure, shortened: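 Medium from 48 h chemical-treated H295R adrenal cells was extracted with MTBE and androstenedione measured by LC-MS/MS. Activity was fit in both directions relative to DMSO. Cytotoxic concentrations were re-tested after dilution until MTT viability reached ≥70%.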
# [17] = target: Retinoic acid receptor RXR-alpha (Homo sapiens) (UniProt P19793); experiment: OT_NURR1_NURR1RXRa_0480: Odyssey Thera (OT) 8-hour HEK293T Protein Complementation Assay for Nurr1/retinoid X receptor (RXR) (AID 2283385)
# Procedure, shortened: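 Read-out: fluorescence from protein-fragment complementation between Nurr1 and RXRα in human HEK293T cells, 8 h after dosing. DMSO served as negative control; increased signal counted as activity.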
structure (smiles),measurement,setting,value
OC(c1ccc(Cl)cc1)(c1cncnc1)c1ccccc1Cl (configuration not stated),outcome,[1],inactive
same,AC50,[2],12.1 µM (active)
same,outcome,[3],inactive
same,outcome,[4],inactive
same,outcome,[5],inactive
same,outcome,[6],inactive
O=C(O)COc1nc(Cl)c(Cl)cc1Cl,outcome,[2],inactive
same,outcome,[3],inactive
same,outcome,[7],inactive
same,outcome,[5],inactive
same,outcome,[6],inactive
CNC(=S)S,outcome,[1],inactive
same,outcome,[2],inactive
same,outcome,[3],inactive
same,outcome,[5],inactive
same,outcome,[6],inactive
same,outcome,[8],inactive
same,outcome,[9],inactive
same,outcome,[10],inactive
same,outcome,[11],inactive
same,outcome,[12],inactive
same,outcome,[13],inactive
COc1cnc(OC)n2nc(NS(=O)(=O)c3c(OCC(F)F)cccc3C(F)(F)F)nc12,outcome,[1],inactive
same,outcome,[2],inactive
same,outcome,[3],inactive
same,outcome,[5],inactive
same,outcome,[6],inactive
COC(=O)C(C)Oc1ccc(Oc2ccc(Cl)cc2Cl)cc1 (configuration not stated),outcome,[1],inactive
same,AC50,[7],66.2 µM (active)
same,outcome,[14],inactive
same,outcome,[5],inactive
same,outcome,[6],inactive
CC(C)C1(C)N=C(c2nc3ccccc3cc2C(=O)O)NC1=O (configuration not stated),outcome,[1],inactive
same,outcome,[2],inactive
same,outcome,[3],inactive
same,outcome,[7],inactive
same,outcome,[14],inactive
same,outcome,[4],inactive
same,outcome,[5],inactive
same,outcome,[6],inactive
CCOC(=O)CC(SP(=S)(OC)OC)C(=O)OCC (configuration not stated),outcome,[15],inactive
same,outcome,[2],inactive
same,outcome,[3],inactive
same,outcome,[5],inactive
same,outcome,[6],inactive
same,outcome,[8],inactive
same,outcome,[9],inactive
same,AC50,[10],25.8 µM (active)
same,outcome,[16],inactive
same,outcome,[11],inactive
same,outcome,[12],inactive
same,outcome,[13],inactive
CCOc1cc(Oc2ccc(C(F)(F)F)cc2Cl)ccc1[N+](=O)[O-],outcome,[1],inactive
same,outcome,[2],inactive
same,outcome,[3],inactive
same,outcome,[7],inactive
same,outcome,[14],inactive
same,outcome,[5],inactive
same,outcome,[6],inactive
same,outcome,[8],inactive
same,outcome,[9],inactive
same,outcome,[10],inactive
same,outcome,[11],inactive
same,outcome,[12],inactive
same,outcome,[13],inactive
COC(=O)C=C(C)OP(=O)(OC)OC,outcome,[1],inactive
same,outcome,[2],inactive
same,outcome,[3],inactive
same,outcome,[7],inactive
same,outcome,[14],inactive
same,outcome,[5],inactive
same,outcome,[6],inactive
N#Cc1cc(Br)c(O)c(Br)c1,outcome,[2],inactive
same,outcome,[3],inactive
same,outcome,[5],inactive
same,outcome,[6],inactive
CCc1nn(C)c(C(=O)NCc2ccc(C(C)(C)C)cc2)c1Cl,outcome,[1],inactive
same,outcome,[2],inactive
same,outcome,[3],inactive
same,AC50,[7],0.578 µM (active)
same,outcome,[5],inactive
same,outcome,[6],inactive
COP(=S)(OC)Oc1nc(Cl)c(Cl)cc1Cl,outcome,[1],inactive
same,outcome,[2],inactive
same,outcome,[3],inactive
same,outcome,[7],inactive
same,outcome,[5],inactive
same,outcome,[6],inactive
same,outcome,[11],inactive
same,outcome,[12],inactive
same,outcome,[13],inactive
O=C(O)c1nc(Cl)ccc1Cl,outcome,[2],inactive
same,outcome,[3],inactive
same,outcome,[17],inactive
same,outcome,[6],inactive
CCOP(=S)(OCC)SCn1c(=O)oc2cc(Cl)ccc21,outcome,[1],inactive
same,outcome,[2],inactive
same,outcome,[3],inactive
same,AC50,[7],17.9 µM (active)
same,AC50,[14],12 µM (active)
same,outcome,[5],inactive
same,outcome,[8],inactive
same,AC50,[9],5 µM (active)
same,outcome,[10],inactive
same,AC50,[11],1.14 µM (active)
same,outcome,[12],inactive
same,AC50,[13],1.36 µM (active)
CC(C)(C)c1ccc(CSc2cnn(C(C)(C)C)c(=O)c2Cl)cc1,outcome,[1],inactive
same,outcome,[2],inactive
same,outcome,[3],inactive
same,AC50,[7],5.14 µM (active)
same,outcome,[14],inactive
same,outcome,[17],inactive
same,outcome,[5],inactive
same,outcome,[6],inactive
COC(=O)N(OC)c1ccccc1COc1ccn(-c2ccc(Cl)cc2)n1,outcome,[1],inactive
same,outcome,[2],inactive
same,outcome,[3],inactive
same,AC50,[7],1.54 µM (active)
same,AC50,[14],1.45 µM (active)
same,outcome,[5],inactive
same,outcome,[6],inactive

# From PubChem BioAssay (EPA / NIEHS)
